PubChem BioAssay AID1159580 (chemical genetic matrix, 2015)
Out of some 5,500 compounds screened, about 2,000 (36%) were called active. Inconclusive results (about 18%) are left out. No stated cut-off is given here; in the data, active means normalized growth mostly below about 0.91 (no sharp cut-off); inconclusive means no clear call, values can overlap the other calls; inactive means mostly above about 0.92. This is one part of the list.

Assay: chemical genetic growth profiling, strain panel (AID 1159580);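 further: tested at 20 µM; growth read once vehicle control cultures reached saturation at 30 °C; 1 = growth at the plate median or of vehicle wells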
Conditions: S. cerevisiae deletion strains, growth OD

Measured: normalized growth

COc1ccc(-c2cc(=O)c3c(O)c(OC)c(OC)cc3o2)cc1O
inactive: locus YBR021W, strain FUR4, stronger effect = lower value 0.907 | locus YBR229C, strain ROT2, stronger effect = lower value 1.01 | locus YCL029C, strain bik1, stronger effect = lower value 0.937 | locus YDL035C, strain GPR1, stronger effect = lower value 0.929 | locus YDL074C, strain BRE1, stronger effect = lower value 0.878 | locus YDL101C, strain DUN1, stronger effect = lower value 0.997 | locus YDL134C, strain PPH21, stronger effect = lower value 1 | locus YDL185W, strain tfp1, stronger effect = lower value 0.96 | locus YDL192W, strain arf1, stronger effect = lower value 0.951 | locus YDR101C, strain arx1, stronger effect = lower value 0.926 | locus YDR150W, strain NUM1, stronger effect = lower value 0.997 | locus YDR162C, strain NBP2, stronger effect = lower value 1 | locus YDR318W, strain mcm21, stronger effect = lower value 0.99 | locus YDR388W, stronger effect = lower value 0.99 | locus YDR502C, strain sam2, stronger effect = lower value 0.953 | locus YEL061C, strain CIN8, stronger effect = lower value 1 | locus YER110C, stronger effect = lower value 0.974 | locus YER155C, strain BEM2, stronger effect = lower value 1.01 | locus YER167W, strain BCK2, stronger effect = lower value 0.979 | locus YGL078C, strain dbp3, stronger effect = lower value 0.944 | locus YGL086W, strain mad1, stronger effect = lower value 0.935 | locus YGL248W, strain PDE1, stronger effect = lower value 0.993 | locus YGR078C, strain PAC10, stronger effect = lower value 0.969 | locus YGR135W, strain pre9, stronger effect = lower value 0.971 | locus YGR229C, strain SMI1, stronger effect = lower value 0.893 | locus YGR252W, strain gcn5, stronger effect = lower value 0.994 | locus YHR030C, strain SLT2, stronger effect = lower value 0.998 | locus YHR079C, strain IRE1 (second series), stronger effect = lower value 0.978 | locus YHR094C, strain hxt1, stronger effect = lower value 0.995 | locus YHR129C, strain ARP1, stronger effect = lower value 0.978 | locus YHR200W, strain rpn10, stronger effect = lower value 0.985 | locus YIL066C, strain RNR3, stronger effect = lower value 0.964 | locus YIL073C, strain SPO22, stronger effect = lower value 0.873 | locus YIL125W, strain kgd1, stronger effect = lower value 0.959 | locus YIR030C, strain dcg1, stronger effect = lower value 0.993 | locus YJL095W, strain BCK1, stronger effect = lower value 0.991 | locus YJL134W, strain LCB3, stronger effect = lower value 0.998 | locus YJL168C, strain set2, stronger effect = lower value 0.993 | locus YJL187C, strain SWE1 (second series), stronger effect = lower value 0.952 | locus YJR043C, strain POL32, stronger effect = lower value 0.954 | locus YJR075W, strain HOC1, stronger effect = lower value 0.983 | locus YKL009W, strain mrt4, stronger effect = lower value 0.943 | locus YKL068W, stronger effect = lower value 0.969 | locus YKL085W, strain MDH1 (second series), stronger effect = lower value 0.985 | locus YKL085W, strain MDH1, stronger effect = lower value 0.985 | locus YKL190W, strain CNB1, stronger effect = lower value 1.01 | locus YKR001C, strain vps1, stronger effect = lower value 0.943 | locus YLR039C, strain RIC1, stronger effect = lower value 0.96 | locus YLR058C, strain SHM2, stronger effect = lower value 1 | locus YLR102C, strain apc9, stronger effect = lower value 0.988 | locus YLR262C, strain YPT6, stronger effect = lower value 0.989 | locus YLR268W, strain sec22, stronger effect = lower value 0.902 | locus YLR330W, strain CHS5, stronger effect = lower value 0.983 | locus YLR342W, strain FKS1 (second series), stronger effect = lower value 0.944 | locus YLR371W, strain rom2, stronger effect = lower value 0.985 | locus YLR418C, strain cdc73, stronger effect = lower value 0.928 | locus YML016C, strain PPZ1, stronger effect = lower value 1 | locus YML032C, strain rad52, stronger effect = lower value 0.971 | locus YML124C, strain tub3, stronger effect = lower value 0.998 | locus YMR078C, strain ctf18, stronger effect = lower value 0.988 | locus YMR223W, strain ubp8, stronger effect = lower value 0.99 | locus YMR263W, strain SAP30, stronger effect = lower value 1.05 | locus YMR307W, strain GAS1, stronger effect = lower value 0.998 | locus YNL067W, strain RPL9B, stronger effect = lower value 0.965 | locus YNL153C, strain GIM3, stronger effect = lower value 0.969 | locus YNL233W, strain BNI4, stronger effect = lower value 0.928 | locus YNL271C, strain bni1, stronger effect = lower value 0.993 | locus YNL298W, strain CLA4, stronger effect = lower value 0.996 | locus YNL307C, strain MCK1, stronger effect = lower value 0.975 | locus YNR052C, strain pop2, stronger effect = lower value 0.973 | locus YOL012C, strain htz1 1.07 | locus YOL147C, strain pex11, stronger effect = lower value 0.97 | locus YOR061W, strain CKA2, stronger effect = lower value 0.98 | locus YOR069W, strain VPS5, stronger effect = lower value 0.999 | locus YOR136W, strain idh2, stronger effect = lower value 0.98 | locus YOR144C, strain elg1, stronger effect = lower value 0.991 | locus YOR184W, strain ser1, stronger effect = lower value 0.897 | locus YOR316C, strain cot1, stronger effect = lower value 0.991 | locus YPL055C, strain LGE1, stronger effect = lower value 0.941 | locus YPR119W, strain clb2, stronger effect = lower value 0.995 | locus YPR141C, strain kar3, stronger effect = lower value 1 | locus YPR163C, strain tif3, stronger effect = lower value 0.992 | locus YPR167C, strain met16, stronger effect = lower value 0.991 | strain wtn01, stronger effect = lower value 0.92
active: locus YNL250W, strain rad50, stronger effect = lower value 0.89
